From PubChem
The list is not random: actives were taken first. Their share in the collection is about 0.5%.
TRPML1 ag = qHTS for Agonists of the Human Mucolipin Transient Receptor Potential 1 (TRPML1); TRPML1-expressing cells, Ca2+ dye fluorescence, FDSS; activation, % (test concentration not listed); Mucolipin-1 (Homo sapiens), Q9GZU1; 410,000 compounds, 0.12% hits; in the data active means activation above about 50%; inconclusive means mostly about 30% to 49%; further: 0% is about no effect
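TRPML1-DL cells, Tet-induced overnight (~16 h, 37 degrees C), loaded 45-90 min at room temperature with Ca8 no-wash calcium dye plus quencher. FDSS fluorescence: 10 s baseline, compound pin-transfer, 110 s agonist read, then EC80 54-4 (4uM final) and 110 s antagonist read.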
AT treatment = qHTS Assay for Identifying a Potential Treatment of Ataxia-Telangiectasia | F2112 A-T fibroblasts, KAP-1 phosphorylation AlphaLISA; neocarzinostatin DNA damage 30 min before lysis | Potency, µM (series often up to 57.5 µM), for inactives: top-dose activation, actives largely listed as activators | 320,000 compounds, 0.19% hits; further: potency means the concentration at half of the fitted maximal effect; % of control where 0% means no effect; nearly all actives have a fitted effect of over 45% in size
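ATM-like activity read as KAP-1 phosphorylation via AlphaLISA donor/acceptor antibody pairs after lysis and 6 hr at 25C. Cells were ATM-null patient fibroblasts (F2112, hTERT), dosed 60 min, then exposed to the DSB inducer NCS for 30 min.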
TRPV1 agonist = HTS Assay for Compounds that Act as Agonists of the Vanilloid Receptor 1; activation, % at 8.33 µM; TRPV1-expressing cells, Fluo-8 calcium influx, agonist mode; 320,000 compounds, 0.19% hits; Transient receptor potential cation channel subfamily V member 1 (Homo sapiens), Q8NER1; in the data active means activation above about 80%; inconclusive means between about 30% and that limit; further: 0% is about no effect
Target sequence (Q8NER1 whole entry, looked up): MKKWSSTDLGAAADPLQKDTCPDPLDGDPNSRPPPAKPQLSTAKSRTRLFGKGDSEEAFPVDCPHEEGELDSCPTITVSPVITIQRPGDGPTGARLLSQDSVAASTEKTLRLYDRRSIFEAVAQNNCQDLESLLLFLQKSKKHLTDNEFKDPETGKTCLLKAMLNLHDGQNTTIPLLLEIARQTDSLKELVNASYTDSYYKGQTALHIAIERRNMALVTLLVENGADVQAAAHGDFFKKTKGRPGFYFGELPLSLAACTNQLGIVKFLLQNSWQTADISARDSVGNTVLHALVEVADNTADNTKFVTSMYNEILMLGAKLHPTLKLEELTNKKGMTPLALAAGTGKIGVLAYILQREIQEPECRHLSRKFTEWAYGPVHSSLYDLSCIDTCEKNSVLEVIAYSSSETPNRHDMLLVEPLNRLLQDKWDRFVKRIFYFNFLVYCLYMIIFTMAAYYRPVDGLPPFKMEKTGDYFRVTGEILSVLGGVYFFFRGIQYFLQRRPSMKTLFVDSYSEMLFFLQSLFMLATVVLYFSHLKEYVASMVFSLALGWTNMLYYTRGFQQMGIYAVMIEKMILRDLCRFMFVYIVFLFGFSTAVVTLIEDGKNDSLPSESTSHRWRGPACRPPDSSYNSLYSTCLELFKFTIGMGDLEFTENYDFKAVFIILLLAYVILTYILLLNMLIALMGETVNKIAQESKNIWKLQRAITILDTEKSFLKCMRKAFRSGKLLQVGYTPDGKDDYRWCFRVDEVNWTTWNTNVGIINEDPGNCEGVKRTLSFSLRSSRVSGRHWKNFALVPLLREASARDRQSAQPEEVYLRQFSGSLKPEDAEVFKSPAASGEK
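Fluo-8 calcium influx in TRPV1-expressing cells, kinetic read (ex 480/em 520 nm). Compound added and read 3 min for agonist activity, followed by capsaicin at EC20 final and 2 min further read for enhancement.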
RGS4 inh = Inhibitors of Regulator of G Protein Signaling (RGS) 4: qHTS; Regulator of G-protein signaling 4 (Homo sapiens), P49798; Transcreener GDP fluorescence polarization, RGS4-accelerated GTP hydrolysis; Potency, µM (series often up to 114 µM), without a hit: at the top dose activity change, negative = inhibition, actives largely listed as inhibitors; 390,000 compounds, 0.039% hits; further: potency means the concentration at half of the fitted maximal effect; on the % scale 0 is the no-effect control and ±100 the full control effect; nearly all actives have a fitted effect of over 75% in size
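MLSMR compounds (23 nl, pin-transferred) preincubated 10 min at room temperature with a 500nM (2x) first reagent, then RGS4 at 900nM (2x) plus Transcreener GDP mix added; fluorescence polarization (620/688 nm) read before and after 90 min at 30 °C.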
TRPML1 blocker = qHTS for Inhibitors of the Human Mucolipin Transient Receptor Potential 1 (TRPML1). Mucolipin-1 (Homo sapiens), Q9GZU1. TRPML1-inducible cells, Ca2+ dye fluorescence, FDSS; active compounds read low; inhibition of EC80 agonist-evoked calcium signal. activity change, negative = inhibition, % (no concentration beside the values). 390,000 compounds, 0.02% hits; in the data active means activity change below about -50%; inconclusive means between about -30% and that limit;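 further: stimulus is agonist 54-4 at its EC80 concentration; on the % scale 0 is the no-effect control and ±100 the full control effect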
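Calcium fluorescence in TRPML1-DL cells induced overnight with Tet: a 110 s read after compound pin addition, then a 110 s antagonist read after challenge with 54-4 at 4 uM final (EC80).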
TRPV1 PAM = HTS Assay for Compounds that Act as Potentiators of the Vanilloid Receptor 1; TRPV1-expressing cells, Fluo-8 calcium influx, capsaicin EC20 potentiation; 320,000 compounds, 0.02% hits; potentiation, % at 8.33 µM; Transient receptor potential cation channel subfamily V member 1 (Homo sapiens), Q8NER1; in the data active means potentiation above about 80%; inconclusive means between about 30% and that limit; further: 0% is about no effect
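Cells expressing TRPV1 were dye-loaded with Fluo-8 and read kinetically: 10 s baseline, 3 min after compound (agonist portion), then 2 min after EC20 capsaicin (allosteric enhancer portion). Calcium-bound dye fluorescence at 480/520 nm.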
Starred values were filed as active, the others as inactive; ? = inconclusive; . = no result shown; [ ] = remark or other dose. Unless noted, the call rests on the fitted dose curve; in most records, active means well fitted curve in the direction sought with a large enough effect; inconclusive means small, poorly fitted or top-dose-only effect, or another doubt; inactive means no such curve, though single readings can be large; an effect the other way counts as inactive or inconclusive.

SMILES	TRPML1 ag	AT treatment	TRPV1 agonist	RGS4 inh	TRPML1 blocker	TRPV1 PAM
CN(C)CC(=O)c1ccc(-c2ccccc2)cc1	8	-10%	1	-45%	17	28
O=C(CNCC1CCCCC1)Nc1ccc(OC(F)(F)F)cc1	18	-4%	20	11%	9	-19
CC(=O)Oc1ccc(C2=NN(c3ccccc3)C(c3ccccc3)C2)cc1 (stereo unspecified)	2	35µM*	2	-31%	-6	12
O=C(Cc1cccs1)Nc1cccc(-c2nnc(-c3ccco3)o2)c1	1	4%	?	-8%	20	89*
COc1ccc(/C=C/C(=O)Nc2ccc(N3CCOCC3)cc2)cc1	0	6%	?	-5%	-13	-14
CCNc1ccc2noc3c2c1C(=O)c1ccccc1-3	63*	4%	?	-41%	4	-2
O=[N+]([O-])c1ccc2ncnc(Nc3ccc4c(c3)OCCO4)c2c1	0	-3%	11	8%	44	-18
CCNC(=S)N(CCc1c(C)[nH]c2ccc(Cl)cc12)Cc1cccnc1	1	?	-1	-15%	-7	?
CN(C)c1ccc(/C=C/c2ccnc3ccc(Br)cc23)cc1	54*	.	.	.	.	.
Cc1cc(/C=C2\C(=N)N3N=CSC3=NC2=O)c(C)n1Cc1ccccc1	0	4%	20	-13%	4	-18
Cc1cccn2c(=O)c(C=O)c(Nc3ccccc3)nc12	-1	0%	-2	3%	23	27
Cc1ccc(C)c(NC(=O)CCn2nc(C)c3c(C)n(-c4ccccc4)nc3c2=O)c1	-1	.	.	27%	-54*	.
O=C(NCC1COc2ccccc2O1)c1cccs1 (stereo unspecified)	0	-1%	19	6%	-9	-12
CCO[C@@H]1OC(C(=O)N2CCN(C)CC2)=C[C@H](c2csc3ccccc23)[C@H]1CCCO	0	1%	2	18%	12	-12
COc1cc(/C=C/c2ccnc3ccccc23)ccc1N(C)C	58*	.	.	.	.	.
c1ccc2c(c1)oc1c(Nc3ccc4c(c3)OCCO4)ncnc12	3	5%	83*	-2%	14	2
CSc1ncnc2c1ncn2CCCN(C)Cc1ccco1	0	.	.	.	0	.
CCCCC/C=C\C\C=C/C=C/C=C/[C@@H](SC[C@H](N)C(=O)NCC(=O)O)[C@@H](O)CCCC(=O)O	.	.	.	27µM*	.	.
Cc1ccc(-c2nc3ccc(Br)cn3c2Cc2ccsc2)cc1	0	.	.	.	-13	.
Cc1ccc(S(=O)(=O)N2CCC[C@H]2C(=O)OCCN2C(=O)c3ccccc3C2=O)cc1	0	13%	2	-4%	18	-7
Cn1c(=O)c(NCCc2ccccc2)c2c3c(cccc31)C(=O)c1ccccc1-2	104*	?	92*	-43%	-11	23
Cn1c(=O)c(NCCO)c2c3c(cccc31)C(=O)c1ccccc1-2	93*	35%	.	-24%	-4	.
CCCNC(=O)Cn1c(=O)/c(=C\c2ccc(-c3ccc([N+](=O)[O-])cc3)o2)s/c1=C\C(=O)C(C)(C)C	127*	3%	?	-24%	-13	18
OC1(c2ccccc2)CC(c2ccccc2)c2ccccc2O1 (stereo unspecified)	0	.	.	-5%	-4	.
CCOC(=O)N1CCN(C(=O)c2c(C)nn(-c3cccc(C)c3)c2-n2cccc2)CC1	0	.	.	5%	-16	.
SMILES	TRPML1 ag	AT treatment	TRPV1 agonist	RGS4 inh	TRPML1 blocker	TRPV1 PAM
O=C(CSc1ccc(Cl)cc1)N1CCOCC1	1	-4%	?	-16%	27	-3
c1ccc(C2=NN(c3ccccc3)C(c3ccco3)C2)cc1 (stereo unspecified)	1	16µM*	19	7%	-20	12
N#C/C(=C/c1ccc(-c2ccc(S(N)(=O)=O)cc2)o1)c1nc2ccccc2s1	64*	1%	22	-24%	3	-2
CCCCCCC1CC(CSC(=N)N)OC1=O (stereo unspecified)	0	-6%	10	-14%	17	-9
CN(C)c1ccc(/C=C/C(=O)c2cccc(Br)c2)cc1	0	?	87*	8%	-2	2
Cc1cc(C)n(-c2nc(NCCN(C)C)c3c4c(sc3n2)COC(C)(C)C4)n1	-1	-12%	-1	11%	-12	27
COC(=O)c1c(NC(=S)Nc2cc(OC)c(Cl)cc2OC)sc2c1CCCCC2	-1	11%	1	-12%	16	5
Cc1ccc(C2/C(=C(\O)c3c(C)nc4c(C)cccn34)C(=O)C(=O)N2CCN(C)C)o1 (stereo unspecified)	1	.	.	-12%	-9	.
Cc1ccc(NC(=O)c2ccc3c(c2)OCO3)cc1Cl	-1	3%	83*	11%	-6	-11
Cc1cc(/C=C2/C(=O)N(C)C(=S)N2C)ccc1N1CCCC1	?	-4%	20	-13%	-7	16
Cc1ccc(NC(=O)c2ccc(S(=O)(=O)NCc3ccco3)cc2)cc1	0	-3%	82*	12%	-6	1
CCC(=O)N1N=C(c2cccs2)CC1c1ccco1 (stereo unspecified)	1	5%	5	4%	45	-5
O=C(Nc1cccc(C(=O)Nc2cccc(Br)c2)c1)c1ccccc1	0	-6%	15	7%	2	-7
CN(C)c1ccc(/C=C/c2ccnc3c(Cl)cccc23)cc1	54*	.	.	.	.	.
CCCn1c2ccccc2c2cnn(CC(=O)NC3CCCCC3)c(=O)c21	2	4%	11	-16%	96	-13
CCNC(=S)N1CCC(C(=O)c2ccc(Cl)cc2)CC1	1	5%	81*	-31%	12	1
CCOc1ccc(CCN2C(=O)C(=O)N([C@H](CCCN(C)Cc3ccccc3)CNCc3ccccc3)C[C@@H]2C(C)C)cc1	.	40µM*	-6	.	.	6
COc1ccccc1N1CCN(C(=O)c2cnn(-c3ccc(C)c(C)c3)c2C2CCN(C(=O)OC(C)(C)C)CC2)CC1	59*	.	.	-25%	-10	.
O=C(CSc1ccc(Br)cc1)N1CCOCC1	0	5%	80*	-35%[56.9 µM]	4	-31
